# Most compounds without a hit are left out; they make up all but 4.8% or so of the library.
# ssDAF12 agonist – S. stercoralis DAF-12 activation, primary screen; HEK293 ssDAF-12/GRIP1 lit1-tk-luc reporter, luminescence; % of 3 µM dafachronic acid response; activation, % at 6.8 µM; 370,000 compounds, 1% hits;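 active means activation above the mean over all tested compounds plus 3 SD, cut at about 0.9% in these data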;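 further: 0% = DMSO-only wells and 100% = 3 µM delta7-dafachronic acid wells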
# DAX1 inh-1 – NR0B1 (DAX1) inhibition | inhibition, % at 6.75 µM | HEK293 Gal4-DAX1 luciferase reporter, luminescence | 340,000 compounds, 0.99% hits | P51843;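 active means inhibition above the mean over all tested compounds plus 3 SD, cut at about 4.2% in these data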;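 further: 0% = DAX1-transfected cells with DMSO and 100% = empty-vector control cells with DMSO; inhibition shows as a rise in luminescence from relieved DAX1 repression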
# Target sequence (P51843 207-470 limits assumed): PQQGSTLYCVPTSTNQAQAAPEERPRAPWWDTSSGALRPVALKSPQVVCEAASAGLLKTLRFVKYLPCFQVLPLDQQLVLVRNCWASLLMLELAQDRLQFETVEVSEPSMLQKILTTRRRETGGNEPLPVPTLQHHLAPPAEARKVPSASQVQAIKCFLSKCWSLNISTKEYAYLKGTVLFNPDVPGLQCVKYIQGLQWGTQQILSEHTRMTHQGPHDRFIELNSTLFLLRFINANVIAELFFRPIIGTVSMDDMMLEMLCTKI
# hcDAF-12 act – H. contortus DAF-12 activation, primary screen; 370,000 compounds, 1.4% hits; activation, % at 6.8 µM; AID 652067; HEK293 hcDAF-12 lit1-tk-luc reporter, luminescence; 0% DMSO, 100% Δ7-dafachronic acid;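 active means activation above the mean of all tested compounds plus 3 SD, cut at about 5.5% in these data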;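 further: 100% = response to 3 µM Δ7-dafachronic acid high control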
# SMARCA2 act – activators of SMARCA2 function; MG213 cells, MMTV-luciferase reporter, dexamethasone, overnight; activation, % at 9.1 µM; 370,000 compounds, 1% hits; in the data active means activation above about 7.8%;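 further: 0% = vehicle wells and 100% = reference activator wells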
# DAX1 inh-2 – blocks DAX1 repression of SF-1 activated StAR promoter. inhibition, % at 6.8 µM. 370,000 compounds, 1.1% hits. AID 652010. HEK293T StAR-luciferase reporter, SF-1/DAX-1 repression relief;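 active means inhibition above the mean over all tested compounds plus 3 SD, cut at about 3.6% in these data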;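 further: 0% = DAX-1 cells with DMSO and 100% = cells lacking DAX-1 with DMSO; higher inhibition means more luminescence from relief of DAX-1 repression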
# hgDAF-12 ag – activates the H. glycines DAF-12 receptor ligand-binding domain; HEK293 GAL4-hgDAF12 UAS-luciferase reporter, agonist luminescence; normalized to butyrate control; activation, % at 6.8 µM; 370,000 compounds, 1.8% hits; AID 687014;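 active means activation above a cutoff set at the mean of all screened compounds plus 3 SD, cut at about 10% in these data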;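 further: 0% = DMSO wells and 100% = sodium butyrate wells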
# * hit, by the source's call; . = no result given.
SMILES,ssDAF12 agonist,DAX1 inh-1,hcDAF-12 act,SMARCA2 act,DAX1 inh-2,hgDAF-12 ag
CN(C)c1cccc(NC(=O)c2cccc3ccccc23)c1,1.2*,1.1,6.5*,-0.9,0.1,1.3
O=C(CCNS(=O)(=O)c1ccc(OC(F)(F)F)cc1)N1CCN(S(=O)(=O)c2cccc(F)c2)CC1,-0.8,0.5,-0.5,-2.0,0.2,0.4
O=C(CSc1nc2cc(Cl)ccc2s1)c1cc2ccccc2o1,3.4*,0.3,1.6,-3.4,0.6,2.8
CCc1ccc(-c2csc(NC(=O)C3=COCCO3)n2)cc1,-0.4,0.7,1.7,-2.6,4.2*,4.7
COc1ccc(NC(=O)N2CCCc3ccccc32)cc1,-0.6,1.2,3.5,6.1,1.4,5.5
O=C(CN1C(=O)NC2(CCCCC2)C1=O)NCc1ccc2c(c1)OCO2,-1.5,7.2*,-1.2,0.2,-1.4,0.8
Cc1ccc2c(c1)NC(=O)C(CC(=O)NC1CCCCC1C)O2 (configuration not stated),-1.7,4.8*,-0.1,0.4,0.0,-0.6
Cc1cc(Cl)ccc1C(O)c1ncc(-c2ccccc2C(F)(F)F)[nH]1 (configuration not stated),-1.1,.,-1.2,-0.1,-1.0,-1.7
Cc1cccc(NC(=O)CN2C(=O)N/C(=C/c3cc(C)n(-c4cccnc4)c3C)C2=O)c1,-1.1,6.6*,-1.2,1.3,-0.2,-3.3
CC(C)=NNc1nc(-c2ccc(N3C(=O)CCC3=O)cc2)cs1,-1.0,-4.4,-3.0,-2.6,-0.4,-1.6
COc1ccc(Nc2cc(C)c3ccccc3n2)cc1,-0.8,0.5,-0.8,0.9,1.5,11.3*
O=C(Nc1cc(Br)ccc1O)c1cc(-c2ccc3c(c2)OCO3)on1,-0.4,5.7*,5.3,4.2,0.5,4.7
CCn1c(NC(=O)c2ccco2)c(-c2ccccc2Cl)c(=O)c2ccccc21,-1.3,-0.3,-0.6,8.0*,-0.1,0.1
COc1ccc(CC2(CO)CCN(Cc3cnn(C)c3C)CC2)cc1,-2.0,4.9*,-1.1,-0.5,-0.6,1.4
C[C@@H]1COC(=O)[C@H](CC(=O)OC(C)(C)C)C/C=C\C[C@@H](CC(=O)N[C@H](CO)Cc2ccccc2)C(=O)N1,-1.0,0.8,-1.9,-0.4,0.4,0.9
CN(C)c1ccc(/C=N/NC(=O)c2cccc(N3CCCC3=O)c2)cc1,-1.5,0.6,1.9,2.9,0.2,2.0
COC(=O)c1c(-c2ccccc2)c[nH]c1C,-0.5,4.8*,-1.1,5.8,0.3,-1.1
CC(C)=NOc1nc(N(C)C)nc(N2CCOCC2)n1,-1.0,.,-0.2,-7.1,0.6,-0.2
COCC(=O)Nc1ccc(OC)c(Cl)c1,-1.3,0.7,-0.9,5.1,0.3,-1.6
COC(=O)C1(Cc2ccc(O)cc2)OC(=O)C(O)=C1c1ccc(O)cc1 (configuration not stated),-0.9,7.4*,0.2,1.5,0.9,0.3
c1ccc2c(c1)oc1c(Nc3ccc(CN4CCOCC4)cc3)ncnc12,0.4,-0.3,2.5,6.5,1.4,10.8*
CCN(CC)C(=O)c1cc(-c2ccc(Br)cc2)on1,0.9*,2.2,0.9,4.1,2.2,10.8*
COc1ccc(CN2CCNC(=O)C2CC(=O)NCCC2=CCCCC2)cc1OC (configuration not stated),-1.9,3.5,-1.5,0.7,0.4,0.1
CCOCc1nnc(NC(=O)c2ccc3c(c2)OCO3)s1,0.1,0.6,1.9,3.2,3.6,4.0
Cc1cc(C(=O)CN2C(=O)NC(C)(CC(C)C)C2=O)c(C)n1-c1ccc2c(c1)OCO2 (configuration not stated),-2.0,-0.5,-0.9,-4.8,0.3,-0.8
SMILES,ssDAF12 agonist,DAX1 inh-1,hcDAF-12 act,SMARCA2 act,DAX1 inh-2,hgDAF-12 ag
CC(=O)Nc1ccc(NCCc2cccs2)cc1,-1.0,.,-1.4,-1.3,0.4,-1.6
COc1cccc(-c2nnc(-c3ccco3)o2)c1,-0.9,-0.3,5.5,5.6,3.5,11.5*
O=C(CCCc1ccccc1)Nc1ccccc1[N+](=O)[O-],-0.4,5.0*,1.2,4.5,0.7,3.6
CN(C)C(=O)c1ccc(-c2n[nH]c(=O)c3ccccc23)cc1,-1.5,4.8*,0.3,-2.6,1.4,-0.6
CC1CCN(c2nc3ccccn3c(=O)c2C=O)CC1,-1.2,0.6,0.1,-0.5,0.1,-1.2
CCOC(=O)c1ccc(NCc2nc3ccccc3n2C)cc1,0.9*,1.7,4.4,3.7,1.9,10.2
O=C1CN(c2ccccc2)C(=S)N1C(=O)c1ccccc1,0.6,5.8*,5.7*,2.0,1.9,11.4*
COc1ccc(C(C)=O)cc1CSc1nnc(Nc2c(C)cccc2C)s1,-1.6,4.6*,-0.8,-2.6,-0.7,-3.9
COc1ccc(-n2c(Cc3cccn3C)nnc2SCC(=O)Nc2cccc(C)c2C)cc1,-1.0,3.6,0.0,-1.5,-0.2,-1.4
CN(C)C(=O)c1nc2ccccc2s1,0.3,1.7,6.5*,2.1,0.6,4.6
Cc1c2c(n3c(nc4ccccc43)c1C#N)N(CCCN(C)C)CC2,-0.2,-0.1,-0.2,-1.7,1.0,3.5
OCc1ccc2c(c1)c(-c1ccc3c(c1)OCCO3)c(-c1ccccc1)n2-c1ccccc1,0.4,4.4*,2.1,-1.6,0.0,-1.0
COc1ccc(CCN2CC(C(=O)OCC(=O)N(C)Cc3ccccc3)CC2=O)cc1OC (configuration not stated),-0.9,1.1,-0.5,-4.5,0.9,0.0
COc1ccc(OC)c2c1C(=O)c1ccccc1C2=O,0.0,.,0.6,-3.2,-0.1,-2.2
CCN=C1NN=C(c2ccc(C)cc2)CS1,-0.5,0.2,1.9,4.6,1.2,8.4
Cc1ccc(S(=O)(=O)c2nc(S(C)(=O)=O)sc2N2CCCCCC2)cc1,-0.9,-0.3,-1.6,-2.7,0.0,0.5
Cc1c(Br)c(C(=O)N2CCc3ccccc32)nn1C,-1.0,4.4*,0.7,3.5,1.9,10.2
Cc1ccc2[nH]c(CNC(=O)c3ccc(F)cc3)cc2c1,1.0*,1.0,1.0,-3.0,0.7,-1.2
NC(=O)c1ccccc1NC(=O)c1cc(S(=O)(=O)N2CCCCC2)ccc1N1CCOCC1,-1.1,0.1,-0.5,-4.3,1.6,-0.7
O=C(CC(=O)c1ccccc1)Nc1ccc2c(c1)OCCO2,0.8,1.7,2.9,5.4,2.7,11.9*
Cc1cc(C(=O)Nc2nc3ccc(Cl)cc3s2)nn1C,0.0,.,3.8,5.5,1.4,10.9*
NC(=O)C(CCCCN1CCCCC1)(c1ccccc1)c1ccccc1,-0.5,1.6,-1.9,0.0,4.1*,0.1
CC(=O)Nc1ccc(NC(=O)c2c(C)nn(Cc3ccccc3)c2Cl)cc1,-1.5,-0.6,-1.3,-0.1,0.1,1.0
Cc1nn2c(-c3ccc(F)cc3)ccnc2c1Br,-0.7,1.4,-1.5,-3.0,0.1,-0.6
Cc1cc(NC(=O)c2cc(-c3ccc(O)cc3)on2)no1,-0.7,3.1,1.5,1.3,1.6,10.7*

# Screening results (PubChem BioAssay)
